# Data published in the supplement of paper PMC6555819.
# Key:
# Assay in all cases: PBM binding z-score (relative to random genomic background probes); higher = stronger binding; sequences stand for … in GC…GCGATTGACAGCGTAGAATGAAGG
# [1] = tested on: FXR:RXRa (NR concentration 270 nM, RXRa partner concentration 90 nM)
# Procedure, shortened: (§1)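 Ligand-free nuclear receptor dimers were applied to custom Agilent 4×180K protein-binding microarrays whose double-stranded probes carried direct-repeat seeds, single-nucleotide variants, half-site ablations and random human genomic background sequences in 34-nt variable regions. Incubation lasted 1 h. Binding z-scores were computed against the random background probes from regression-normalized fluorescence.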
# [2] = tested on: LXRa:RXRa (NR concentration 270 nM, RXRa partner concentration 90 nM)
# Procedure, shortened: as §1
# [3] = tested on: LXRa homodimer (NR concentration 270 nM)
# Procedure, shortened: as §1
# [4] = tested on: LXRb:RXRa (NR concentration 270 nM, RXRa partner concentration 90 nM)
# Procedure, shortened: as §1
# [5] = tested on: LXRb homodimer (NR concentration 270 nM)
# Procedure, shortened: as §1
# [6] = tested on: PPARa:RXRa (NR concentration 270 nM, RXRa partner concentration 90 nM)
# Procedure, shortened: as §1
# [7] = tested on: PPARg:RXRa (NR concentration 180 nM, RXRa partner concentration 90 nM)
# Procedure, shortened: as §1
# [8] = tested on: PPARg:RXRa 270nM:90nM, anti-RXR (NR concentration 270 nM, RXRa partner concentration 90 nM)
# Procedure, shortened: as §1
# [9] = tested on: PPARg:RXRa 30nM:10nM, anti-RXR (NR concentration 30 nM, RXRa partner concentration 10 nM)
# Procedure, shortened: as §1
# [10] = tested on: PPARg:RXRa 90nM:30nM, anti-RXR (NR concentration 90 nM, RXRa partner concentration 30 nM)
# Procedure, shortened: as §1
# [11] = tested on: PPARg:RXRa DBDmut IVT, anti-RXR (DBD mutation: RXRa K156A/R161A, NR concentration 270 nM, RXRa partner concentration 90 nM)
# Procedure, shortened: as §1
# [12] = tested on: PPARg:RXRa IVT, anti-PPARg (NR concentration 270 nM, RXRa partner concentration 90 nM)
# Procedure, shortened: as §1
# [13] = tested on: PPARg DBDmut:RXRa IVT, anti-PPARg (DBD mutation: PPARg1 K132A/R137A, NR concentration 270 nM, RXRa partner concentration 90 nM)
# Procedure, shortened: as §1
# [14] = tested on: PPARg DBDmut IVT, anti-PPARg (DBD mutation: PPARg1 K132A/R137A, NR concentration 270 nM)
# Procedure, shortened: as §1
# [15] = tested on: PPARg homodimer (NR concentration 180 nM)
# Procedure, shortened: as §1
# [16] = tested on: PXR:RXRa (NR concentration 270 nM, RXRa partner concentration 90 nM)
# Procedure, shortened: as §1
# [17] = tested on: PXR homodimer (NR concentration 270 nM)
# Procedure, shortened: as §1
# [18] = tested on: RARa:RXR (NR concentration 270 nM, RXRa partner concentration 90 nM)
# Procedure, shortened: as §1
# [19] = tested on: RARa homodimer (NR concentration 270 nM)
# Procedure, shortened: as §1
# [20] = tested on: RARb:RXRa (NR concentration 270 nM, RXRa partner concentration 90 nM)
# Procedure, shortened: as §1
Sequence,PBM binding z-score [1],PBM binding z-score [2],PBM binding z-score [3],PBM binding z-score [4],PBM binding z-score [5],PBM binding z-score [6],PBM binding z-score [7],PBM binding z-score [8],PBM binding z-score [9],PBM binding z-score [10],PBM binding z-score [11],PBM binding z-score [12],PBM binding z-score [13],PBM binding z-score [14],PBM binding z-score [15],PBM binding z-score [16],PBM binding z-score [17],PBM binding z-score [18],PBM binding z-score [19],PBM binding z-score [20]
CGTCCAAGGTCAAGGTCAGTGAGAGAGACTCGAA,7.65,5.63,1.24,4.59,0.615,6.05,6.16,6.13,2.58,4.79,3.51,4.84,1.23,2.41,3.47,4.79,1.08,5.05,1.59,5.69
CAAACTAGGTCAAGATCAAAGTCGGTTTGTGCCA,3.58,2.31,0.143,1.67,0.237,4.66,7.62,6.55,4.29,6.19,8.24,8.61,5.86,4.95,2.34,1.31,-0.0944,2.05,0.622,4.02
AATACAGGTTCATCGTAGGCCAGAGTACGCACAG,3.44,4.91,1.85,2.3,0.451,3.19,1.67,1.31,0.478,0.764,0.0837,0.966,1.55,1.09,0.907,3.55,1.4,2.46,0.533,1.8
GATACATGGTCAGCTAGAGGCCAGAGTATGGAAA,-0.242,-0.822,-0.541,-0.77,-1.11,-0.488,0.533,-0.14,-0.161,-0.183,-0.61,0.0448,-1.36,-0.885,-0.578,-0.344,-0.0734,-0.157,-0.619,0.819
TCATATAGGTAAACGGGTGAAAGTCCGTAAGTTA,0.647,0.398,0.0709,0.834,-0.231,2.29,2.73,3.65,3.72,3.68,4.54,4.35,1.22,1.51,0.689,0.621,0.241,0.612,0.587,0.567
CGTCCCAGGTCAGCAGGTCAGTGAAAGCGACGTG,3.56,2.34,0.419,1.95,-0.0332,3.49,2.6,2.88,0.0912,1.51,1.69,2.71,-0.717,-0.861,1.2,2.16,-0.206,3.19,0.0121,4.12
CGAACTAGGACAGAACAGGACAGTGAAGGATGAT,-0.286,-0.561,-0.364,-0.706,-0.58,-0.0263,1.23,0.13,0.00825,0.0847,3.37,2.51,0.329,1,-0.301,-0.366,-0.302,-0.649,0.312,0.117
TCGAGTAGGTTAGTCGGGGCTTTCAGCCAACATA,-0.154,-0.116,-0.783,-0.0101,-1.08,0.158,-0.922,0.148,0.909,0.595,1.86,0.952,-1.71,-1.29,-0.983,-0.467,-0.898,-0.14,-1.19,0.0518
GTAGACAGGTGAAACGCAGGTAACTCAGGGTGGC,0.081,0.114,-0.34,-0.0403,-0.733,0.941,0.744,0.425,-0.305,0.121,1.08,0.827,-0.547,-0.798,-0.292,-0.0707,-0.535,0.264,-0.278,0.688
ATCTCTAGGTAAAGATAGTTTAGTGAATGCAAAT,0.535,0.896,0.494,0.361,0.415,0.104,0.777,0.218,0.448,0.329,1.81,2.04,1.07,0.379,0.699,0.277,0.329,-0.0138,0.933,0.0107
CTTGCTAGGTCAATGGTCAGCTAAAGCAGCTCGC,2.93,2.77,0.107,1.33,-0.0348,3.41,5.43,5.94,4.16,5.69,5.14,4.93,-0.161,0.902,0.936,0.794,-0.623,1.83,-0.394,3.79
GCTGCCAGGTCAGGTTGGTCAGCTAACGGGTACG,1.58,0.973,-0.337,0.712,-0.51,1.64,0.272,0.752,-0.562,0.147,0.771,1.4,-0.447,-1.57,0.22,0.724,-0.291,1.25,-0.438,3.23
CCTCCAAGGTCAAAGGTCAGTGAAGAGATGACGG,8.2,6.83,3.53,6.63,1.95,7.19,10.5,8.79,8.47,9.3,3.51,5.62,0.87,-0.101,3.71,6.78,2.06,8.62,3.07,6.03
ACTCGGAGGACAAAGGTCCGAGCTACGCCAGTGA,-0.0908,0.0119,-0.328,-0.654,-0.577,0.672,1.66,2.29,0.616,2.38,0.177,0.313,-0.996,-0.635,-0.36,-0.365,-0.238,-0.334,-0.387,1.29
CCTTACGGGTCCCGAGGTTATAGCACGACGAGCG,0.0402,0.394,-0.262,0.124,-0.6,0.95,0.635,-0.283,-0.617,-0.745,-1.26,-0.545,-0.471,-1.66,-0.111,0.32,-0.277,0.482,0.138,0.514
CGAACGAGGGCATAAGTTGATAGCAAATGCCGAT,0.0955,-0.0152,-0.319,0.143,-0.74,1.49,1.93,2.59,0.799,2.34,2.66,1.67,-0.0137,-0.0553,0.0801,0.19,0.226,0.129,-0.269,1.58
TCATATAGGTAAACAGGTGATAGTCCGTAAGTTA,0.91,0.907,0.318,0.806,-0.237,1.73,2.35,3.2,4.04,3.64,4.54,3.86,2.2,1.3,1.51,0.551,0.241,0.892,1.46,0.497
TCGAGTAGGTTAGTCGGGGCATTCGGCCAACATA,-0.18,-0.185,-0.523,0.162,-0.854,0.505,-0.197,0.72,0.731,0.597,1.74,2.04,-1.62,-1.17,0.0341,0.113,0.177,0.065,-0.901,0.58
CAAACTAGGTCACGGAGGTCAAAGTCCGTGCGTA,7.4,6.23,6.45,5.9,1.36,6.83,10.4,8.3,7.09,8.25,8.69,9.3,5.33,6.03,5.85,6.63,10.4,7.02,2.61,5.34
ATATGTAGGTTACATCCGGGTCATTGAGGCTATG,2.34,4.14,1.44,2.74,1.01,4.44,5.78,5.04,2.75,4.39,7.27,7.27,2.02,2.36,1.82,3.65,4.12,3.65,0.615,2.38
TCTTGTAGATCAATAGAGGTTAAGGAAGTGCGCT,1.25,2.42,0.324,1.5,-0.201,2.08,0.136,1.99,3.04,2.63,1.91,0.959,0.906,0.773,0.732,2.58,0.412,1.96,0.894,1.04
AATACAGGGTCACTAAGCCAGAGTAGGTACGAAT,6.17,4.69,0.732,3.96,0.99,5.51,6.22,5.26,2.31,3.83,3.03,4.56,1.91,0.89,2.06,3.23,0.477,4.15,0.677,4.17
CCTTGGAGGACAGAAGGTCAGAGCTGTCCGCTTT,1.46,1.83,0.306,1.23,-0.609,2.23,0.715,2.34,0.178,1.81,0.658,1.17,-1.14,-2.25,1.98,1.69,0.0669,2.36,0.737,3.29
CGTCCAAGGTCAGCAGGTCAGTGAGAGCGACGTG,5.85,4.1,0.541,2.94,-0.239,4.74,4.1,4.36,1.29,2.94,2.88,3.81,-0.522,-0.683,3.25,3.75,0.915,4.78,1.19,5.39
TCATATAGGTAAAAGGTGCAAGTCGGTGTGGTAA,1.29,1.09,0.188,1.25,0.0143,3.34,5.37,5.97,5.85,6.52,4.71,3.76,0.923,0.831,1.63,0.954,0.487,0.733,1.23,0.917
CCTTACGGGTTACGAGGTTATAGCACGACGAGCG,1.8,2.11,0.0451,1.8,-0.317,3.36,2.89,3.03,0.671,1.8,1.39,2.73,-0.246,1.02,1.32,1.95,0.0657,2.76,0.573,1.58
ATCTCTACGTAACAAGTTCAGTGAAAGAGAGGAC,0.253,0.5,0.496,0.811,1.27,0.449,0.368,0.316,0.334,0.321,-0.487,0.36,1.13,1.51,0.708,1.56,2.01,0.741,0.878,1.46
AGAACGAGGGCACGCTGAGTTGATACCAGAGTAG,0.816,0.364,-0.278,0.0367,-0.613,1.76,2.2,1.8,0.433,1.03,4.16,3.75,0.259,-0.00374,0.189,1.25,0.342,0.748,-0.804,2.36
ATCTCTAGGTTAAGTTCAGTGAAAGATCGATAGA,1.78,2.76,1.8,1.49,1.76,2.41,1.87,2.34,1.11,1.83,3.77,3.34,1.74,1.46,2.01,2.47,2.53,1.75,1.83,2.61
